Data on 18 compounds can be found in PubChem BioAssay (EPA / NIEHS).

Read-out in test [1]: Interleukin-6 (IL6), IL6 (gene 3569)
Put plainly: BSK_CASM3C_IL6: BioMAP Diversity Plus: CASM3C Assay for Interleukin-6 (IL6) Biomarker Activity for (AID 2283040). Particulars: primary human coronary artery smooth muscle cells; actives raise or lower the signal.

Read-out in test [2]: Tissue plasminogen activator (tPA), PLAT (gene 5327)
Put plainly: BSK_BE3C_tPA: BioMAP Diversity Plus: BE3C Assay for Tissue plasminogen activator (tPA) Biomarker Activity (AID 2283041).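 As to outcome: tPA level quantified by ELISA one day after compound addition.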 The conditions noted are these: primary human bronchial epithelial cells; actives raise or lower the signal. A digest of the protocol:
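Human primary bronchial epithelial cells were dosed with chemical and tPA biomarker levels measured by ELISA 24 hours later. Activity was fitted bidirectionally against DMSO as negative control and baseline.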

Read-out in test [3]: Interleukin-8 (IL8), CXCL8 (gene 3576)
Put plainly: BSK_CASM3C_IL8: BioMAP Diversity Plus: CASM3C Assay for Interleukin-8 (IL8) Biomarker Activity (AID 2283042).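 Also: IL-8 protein level quantified by ELISA.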 The conditions noted are these: primary human coronary artery smooth muscle cells; actives raise or lower the signal.

Read-out in test [4]: Human Leukocyte Antigen - DR isotype (HLADR), HLA-DRA (gene 3122)
Put plainly: BSK_CASM3C_HLADR: BioMAP Diversity Plus: CASM3C Assay for Human Leukocyte Antigen - DR isotype (HLADR) Biomarker Activity (AID 2283043).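 Also: cell-surface HLA-DR protein level quantified by ELISA.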 The conditions noted are these: primary human coronary artery smooth muscle cells; actives raise or lower the signal.

Read-out in test [5]: Macrophage colony-stimulating factor (MCSF), CSF1 (gene 1435)
Put plainly: BSK_CASM3C_MCSF: BioMAP Diversity Plus: CASM3C Assay for Macrophage colony-stimulating factor (MCSF) Biomarker Activity (AID 2283044).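 Also: M-CSF protein amount quantified by ELISA after 24 h exposure.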 Particulars: primary human coronary artery smooth muscle cells; actives raise or lower the signal.

Read-out in test [6]: Low-density lipoprotein receptor (LDLR), LDLR (gene 3949)
Put plainly: BSK_CASM3C_LDLR: BioMAP Diversity Plus: CASM3C Assay for Low-density lipoprotein receptor (LDLR) Biomarker Activity (AID 2283045).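 Also: LDLR protein level on the cell surface quantified by ELISA.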 Particulars: primary human coronary artery smooth muscle cells; actives raise or lower the signal.

Read-out in test [7]: Monocyte Chemoattractant Protein-1 (MCP1), CCL2 (gene 6347)
Put plainly: BSK_CASM3C_MCP1: BioMAP Diversity Plus: CASM3C Assay for Monocyte Chemoattractant Protein-1 (MCP1) Biomarker Activity (AID 2283046).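 Also: MCP-1 level quantified by ELISA 24 h after dosing.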 Particulars: primary human coronary artery smooth muscle cells; actives raise or lower the signal.

Test [8] in a line: BSK_CASM3C_Proliferation: Cell Proliferation Assessment in the BioMAP Diversity Plus: CASM3C Assay (AID 2283047).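 Also: sulforhodamine B total protein stain as relative cell number at 560 nm; sub-confluent cells exposed 48 h before staining; fitted both ways against DMSO so gain or loss of cell number.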 Particulars: primary human coronary artery smooth muscle cells.
Read-out in test [9]: Monokine induced gamma interferon (MIG), CXCL9 (gene 4283)
Put plainly: BSK_CASM3C_MIG: BioMAP Diversity Plus: CASM3C Assay for Monokine induced gamma interferon (MIG) Biomarker Activity (AID 2283048).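 Also: MIG protein level measured by ELISA.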 Particulars: primary human coronary artery smooth muscle cells; actives raise or lower the signal.

Read-out in test [10]: serum amyloid A (SAA), SAA1 (gene 6288)
Put plainly: BSK_CASM3C_SAA: BioMAP Diversity Plus: CASM3C Assay for serum amyloid A (SAA) Biomarker Activity (AID 2283049).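 Also: SAA protein level quantified by ELISA.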 Particulars: primary human coronary artery smooth muscle cells; actives raise or lower the signal.

Where “and” joins values, the source holds several entries; their conditions need not be identical. Equal entries are not always repeated. Calls of active or inactive are those of the source. The calls were made as follows: active = hit-call score of the fitted dose curve at least 0.9, where 1 is the maximum; inactive = score below 0.9.

Usually AC50 stands for the concentration at which the activity in the assay is half-maximal. As to `CCOCN(C(=O)CCl)c1c(C)cccc1CC`, the result in [1], in test [2], in test [4], in [5], in test [6] and in [7] was inactive. Moreover, the result in [9] and in test [10] was inactive. Moreover, the AC50 in test [3] was 15.8 µM (active); in test [8], 30 µM (active).

Take `COP(=O)(OC)OC=C(Cl)Cl`: the result in test [1], in test [2], in [3], in test [4], in test [5] and in test [6] was inactive. Moreover, the outcome in [7], in test [9] and in [10] was inactive. Besides, the half-maximal activity concentration (AC50) in test [8] was 8.32 µM (active).

On to `COC(=O)c1ccccc1S(=O)(=O)NC(=O)Nc1nc(C)nc(OC)n1`, for which the outcome in test [1], in test [2], in test [3], in [4], in test [5] and in test [6] was inactive. For the same compound, the outcome in test [7], in [8], in test [9] and in [10] was inactive.

Take `CCOc1nc(NC)nc(NC(=O)NS(=O)(=O)c2ccccc2C(=O)OC)n1`: the outcome in test [1], in test [2], in test [3], in [4], in test [5] and in test [6] was inactive. The outcome in test [7], in test [8], in [9] and in test [10] was inactive.

On to `Oc1cc(Cl)ccc1Oc1ccc(Cl)cc1Cl`, for which the AC50 in test [2] is 20.4 µM (active) [middle of 4 runs]; in test [3] it was 37.7 µM (active) [middle of 4 runs]; in test [4], 29.4 µM (active) [middle of 4 runs]; in test [5] it was 34 µM (active) [middle of 4 runs]; in [6], 30 µM (active) [middle of 4 runs]; in test [7] it was 33.6 µM (active) and 37.7 µM (active) and 31.4 µM (active). Moreover, the figures for the AC50 in test [8], in test [9] and in [10] were 17.6 µM (active) [middle of 4 runs], 37.8 µM (active) [middle of 4 runs] and 32 µM (active) [middle of 4 runs], respectively.

For `CCCN(CCC)c1c([N+](=O)[O-])cc(C(F)(F)F)cc1[N+](=O)[O-]`, the outcome in test [1], in [2], in test [3], in [4], in test [5] and in test [6] was inactive. Also, the result in [7], in [8], in test [9] and in [10] was inactive.

Turning to `COC(=O)c1ccccc1CS(=O)(=O)NC(=O)Nc1nc(OC)cc(OC)n1`, the result in test [1], in test [2], in [3], in test [4], in test [5] and in [6] was inactive. For the same compound, the outcome in test [7], in test [8], in test [9] and in [10] was inactive.

As to `CC1(c2ccc(Oc3ccccc3)cc2)OC(=O)N(Nc2ccccc2)C1=O` (stereo not drawn), the outcome in [1], in test [2], in test [3], in [4], in [5] and in [6] was inactive. The result in test [7], in [9] and in test [10] was inactive. Besides, the AC50 in test [8] was 13.7 µM (active).

With `CNC(=O)/C=C(\C)OP(=O)(OC)OC`, the result in [1], in test [2], in test [3], in test [4], in [5] and in [6] was inactive. In addition, the outcome in test [7], in test [8], in test [9] and in [10] was inactive.

As to `CCS(=O)(=O)c1cccnc1S(=O)(=O)NC(=O)Nc1nc(OC)cc(OC)n1`, the result in test [1], in test [2], in [3], in test [4], in [5] and in [6] was inactive. In addition, the outcome in test [7], in test [8] and in [9] was inactive. Moreover, the AC50 in [10] was 16.4 µM (active).

Consider `CC1(C)C(C=C(Cl)Cl)C1C(=O)OC(C#N)c1ccc(F)c(Oc2ccccc2)c1` (stereo not drawn), for which the outcome in test [1], in test [2], in test [3], in test [4], in test [5] and in [6] was inactive. The outcome in test [7], in test [8], in test [9] and in [10] was inactive.

For the compound `CN1CSC(=S)N(C)C1`, the figures for the AC50 in [1] and in test [8] were 16.4 µM (active) and 14.5 µM (active), respectively. In addition, the outcome in test [2], in test [3], in test [4], in [6], in [7] and in test [9] was inactive. The outcome in test [10] was inactive.

Regarding `N#Cc1c(Cl)c(Cl)c(Cl)c(C#N)c1Cl`, the AC50 was 3.56 µM (active) in test [1]; 3.97 µM (active) in [2]; 3.36 µM (active) in [3]; 6.09 µM (active) in [4]; 3.31 µM (active) in [5]; 3.56 µM (active) in test [7]. Further, the AC50 in test [8] is 0.148 µM (active); in test [9] it was 2.14 µM (active); in [10], 4.82 µM (active). Also, the result in test [6] was inactive.

Consider `COc1nn(CSP(=S)(OC)OC)c(=O)s1`, for which the result in [1], in test [2], in [3], in test [4], in [5] and in [6] was inactive. Also, the result in test [7], in test [8], in test [9] and in test [10] was inactive.

As for `CC(C)N(C(=O)COc1nnc(C(F)(F)F)s1)c1ccc(F)cc1`, the result in [1], in test [2], in test [3], in test [4], in test [5] and in test [6] was inactive. Moreover, the result in [7], in [8], in test [9] and in test [10] was inactive.

Turning to `COC(=O)c1ccccc1S(=O)(=O)NC(=O)N(C)c1nc(C)nc(OC)n1`, the outcome in [1], in [2], in [3], in test [4], in test [5] and in [6] was inactive. Also, the result in [7], in test [8], in test [9] and in test [10] was inactive.

For the compound `CC(C)(C)C(O)C(Oc1ccc(Cl)cc1)n1cncn1` (stereo not drawn), the result in test [1], in [2], in test [3], in test [4], in test [5] and in test [6] was inactive. In addition, the result in test [7], in test [8], in [9] and in test [10] was inactive.

For the compound `Cc1[nH]c(=O)n(C(C)(C)C)c(=O)c1Cl`, the outcome in test [1], in test [2], in [3], in [4], in test [5] and in test [6] was inactive. Besides, the outcome in test [7], in test [8], in test [9] and in [10] was inactive.
